Data on 40 compounds can be found in PubChem BioAssay (Tox21).

Each structure is given as a SMILES string. Records with an inconclusive call do not appear. Entries that show only a call come without a potency. A number with no mark means an inactive call. Activity calls are given as the source filed them. Calls follow the shape of the dose curve; as a rule, active = well fitted inhibition curve with a large enough effect in the signal ratio in the repeat runs, with a control signal flat; inconclusive = weak or mixed curves, or effect the other way; inactive = flat fitted curve, though single readings scatter; the % refers to the signal ratio.

In this assay the target is D(2) dopamine receptor (Homo sapiens) (UniProt P14416). Description: Dopamine D2 receptor (DRD2) small molecule antagonists, cell-based qHTS assay (AID 1963595). The settings on record: HEK293-DRD2 cAMP HTRF antagonist mode; series mostly up to 92.4 µM; activity change, negative = inhibition: at the top concentration. The text has this: National Center for Advancing Translational Sciences [NCATS]
Chain of D(2) dopamine receptor (Homo sapiens) (P14416 whole entry, looked up): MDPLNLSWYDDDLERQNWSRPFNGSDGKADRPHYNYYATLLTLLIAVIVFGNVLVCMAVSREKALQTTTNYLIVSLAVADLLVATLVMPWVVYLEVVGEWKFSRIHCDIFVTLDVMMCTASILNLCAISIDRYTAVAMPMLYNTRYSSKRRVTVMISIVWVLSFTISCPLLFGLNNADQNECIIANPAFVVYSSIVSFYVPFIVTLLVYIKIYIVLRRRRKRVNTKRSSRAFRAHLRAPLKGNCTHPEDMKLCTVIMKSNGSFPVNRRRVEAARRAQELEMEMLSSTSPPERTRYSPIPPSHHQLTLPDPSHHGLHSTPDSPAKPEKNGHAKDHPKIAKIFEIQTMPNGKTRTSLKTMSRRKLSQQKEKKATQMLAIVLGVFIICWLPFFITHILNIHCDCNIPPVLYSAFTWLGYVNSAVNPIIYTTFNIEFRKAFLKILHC
Division of Preclinical Innovation [DPI]
U.S. Environmental Protection Agency [EPA]
National Institutes of Environmental Health Sciences [NIEHS]
National Toxicology Program [NTP]
U.S. Food and Drug Administration [FDA]
DRD2 is the D2 subtype of the dopamine receptor, which is coupled to Gi subtype of G protein-coupled receptor. This G protein-coupled receptor inhibits adenylyl cyclase activity. The DRD2-HEK293 cell line stably expressing D2 dopamine receptor can be used for screening agonists and antagonists of interactions between D2 and its ligands. The Hek293-DRD2 cAMP assay is based on HTRF technology. It measures changes of cAMP accumulation in response to Gi coupled GPCR activation or inhibition.
Tox21 Assay Protocol Summary:
DRD2-Hek293 cells were dispensed at 600 cells/3uL/well in 1536-well white plates using a Multidrop Dispenser. After the assay plates were incubated at a 37 C/5% CO2 incubator for 24 h, 1 uL of Ro20-1724 at final concentration of 0.1 mM was transferred to the assay plate by a Flying Reagent Dispenser. Following Ro20-1724 addition, 23 nL of compound dissolved in DMSO, positive controls or DMSO only was added to the assay plates via Wako pintool station. The assay plates were incubated at room temperature for 10 min. Next, 1 uL of mixture of NKH477 (final concentration at 200 nM) and quinpirole (final concentration at 12 nM) was added into the plates. After the assay plates were incubated at room temperature for an additional 30 min, 2.5 ul/well of cAMP-d2 and 2.5 ul/well of anti-cAMP-cryptate were added respectively into the assay plates using a Flying Reagent Dispenser. The plates were incubated at room temperature for 1 h. The fluorescence intensity in the plates was measured at 340 nm excitation and 665 & 620 nm emission by an Envision plate reader.
A general note: Quantitative high-throughput screening tests each substance at several concentrations.
Consider `COc1ccc(CCC(C)=O)cc1`, for which the Potency entry was “inactive”. Same read-out and setting: the result for `CC(C)OB(OC(C)C)OC(C)C` reads “inactive”. As for `Cc1ccccc1Cl`, the Potency entry is “inactive”. With `CC(=O)OC/C=C(\C)CCC=C(C)C`, the Potency result was “inactive”. On the same count and under the same terms, the result for `N[C@@H](Cc1cc(I)c(Oc2ccc(O)c(I)c2)c(I)c1)C(=O)O` reads “inactive”; that for `Cc1cccc(C)c1`, “inactive”; that for `CC1(C)[C@@H]2CC[C@@]1(C)C(=O)C2`, “inactive”. As to `CCCCC(CC)C(=O)O` (stereo not given), the Potency entry was “inactive”. Same read-out and setting: the result for `O=C1CCc2ccccc2O1` reads “inactive”. Same read-out and setting: the result for `CCCCCCCC(=O)OCC(O)CO` (stereo not given) reads “inactive”; that for `CC(C)Cc1ccc(C(C)C(=O)O)cc1` (stereo not given), “inactive”; that for `Cc1ccc(S(=O)(=O)NCl)cc1`, “inactive”. On the same count and under the same terms, the result for `CC/C=C(\C(=O)N[C@@H]1C(=O)N2C(C(=O)OCOC(=O)C(C)(C)C)=C(COC(N)=O)CS[C@H]12)c1csc(N)n1` reads “inactive”; that for `O=C(O)CCCCC(=O)O`, “inactive”. In the case of `O=C(O)CCCCCCCC(=O)O`, the Potency result is “inactive”. Still for that read-out and setting: the result for `CCCCCCCCCCCC(=O)OC` reads “inactive”. Same read-out and setting: the result for `CC1=NN(c2ccccc2)C(=O)C1` reads “inactive”; that for `NC(=O)N/N=C/c1ccc([N+](=O)[O-])o1`, “inactive”; that for `CCOC(=O)c1ccc(O)cc1`, “inactive”.

Consider `COCC(C)N` (stereo not given), for which the Potency result was “inactive”.

As to `CCCCC(CC)COC(=O)c1ccc(N(C)C)cc1` (stereo not given), the Potency result was “inactive”. For `CC(C)CCCCCCCOC(=O)CCCCC(=O)OCCCCCCCC(C)C`, the Potency entry was “inactive”. With `OC[C@@H](O)[C@@H](O[C@@H]1O[C@H](CO)[C@H](O)[C@H](O)[C@H]1O)[C@H](O)[C@@H](O)CO`, the Potency entry is “inactive”. Still for that read-out and setting: the result for `CC(=O)CCC=C(C)C` reads “inactive”; that for `CCCCC(=O)O`, “inactive”; that for `C=C(C)CC(C)(C)C`, “inactive”. For `COc1cc(OC)c(C(=O)CCCN2CCCC2)c(OC)c1`, the Potency result is “inactive”. Take `C=C(C)C(=O)Nc1ccc(Cl)c(Cl)c1`: the Potency entry is “inactive”. In the case of `Cc1cccc(O)c1C`, the Potency result is “inactive”. Regarding `C/C=C/c1ccc(OCC)c(O)c1`, the Potency entry was “inactive”. On the same count and under the same terms, the result for `OC1CCCCC1` reads “inactive”.

For the compound `O=[N+]([O-])C(CO)(CO)CO`, the Potency entry is “inactive”. Still for that read-out and setting: the result for `NC(=O)c1cnccn1` reads “inactive”; that for `Nc1ccn([C@H]2CC[C@@H](CO)O2)c(=O)n1`, “inactive”. Still for that read-out and setting: the result for `C=CC(=O)NC(C)(C)CS(=O)(=O)O` reads “inactive”. On to `C=CCNC(N)=S`, for which the Potency result is “inactive”. Still for that read-out and setting: the result for `Cc1cccc2n[nH]nc12` reads “inactive”; that for `Cc1ccc(S(=O)(=O)O)cc1`, “inactive”. For `C[Si]1(C)O[Si](C)(C)O[Si](C)(C)O[Si](C)(C)O1`, the “activity change, negative = inhibition” value was 4.18%. With `CCCCCC(=O)O`, the Potency entry is “inactive”.
